An excerpt weighted towards active compounds, which were near 11% of everything screened.
MCF10A rereplic = DNA re-replication induction in MCF 10a cells; MCF 10A DNA re-replication, Hoechst nuclear intensity, 48 h; Potency, µM (highest dose often 46.1 µM), for the others: at the top dose activity, positive = re-replication, most hits filed as activators; 2.9% of 350,000 active; AID 624296; further: potency means the concentration at half of the fitted maximal effect; % of control where 0% means no effect; nearly all actives have a fitted effect of over 50% in size
SW480 rerep = inducers of DNA re-replication in SW480 colon cancer cells | Potency, µM (series often up to 46.1 µM), without a hit: at the highest dose re-replication activation, actives largely listed as activators | 1.8% of 340,000 active | SW480 DNA re-replication, Hoechst DNA content imaging, 48 h; further: potency means the concentration at half of the fitted maximal effect; % of control where 0% means no effect; nearly all actives have a fitted effect of over 55% in size
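Image-based DNA-content assay: after two days of treatment, nuclei were labelled with the DNA dye Hoechst and imaged, and hits were compounds raising the count of nuclei showing high fluorescence intensity.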
IL-1B inflam inh = inhibitors of inflammasome signaling (IL-1 beta secretion); 4.7% of 360,000 active; activity change, % at 57.5 µM; THP-1 LPS/ATP IL-1B secretion, AlphaLISA, 16 h; hits give low values; AID 743279; in the data active means activity change below about -50%; inconclusive means mostly about -30% to -49%; further: on the % scale 0 is the no-effect control and ±100 the full control effect
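Secreted IL-1B measured by AlphaLISA bead assay after 16 h compound exposure of THP-1 cells; compounds (final up to 57.5 uM) added 1 h before LPS (250 ng/mL) and ATP (1.25 mM) stimulation; lower signal means less secretion.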
RORg inh = ROR gamma (mouse) transcription inhibition | 5.4% of 310,000 active | Potency, µM (titrated, usually from 53.6 µM), for the others: at the highest dose activity change, negative = inhibition, most hits filed as inhibitors | Drosophila S2 Gal4-RORgamma UAS-luciferase reporter, 20 h; further: potency means the concentration at half of the fitted maximal effect; on the % scale 0 is the no-effect control and ±100 the full control effect; nearly all actives have a fitted effect of over 60% in size
Target sequence (P51450 whole entry, looked up, the tested form may be a part): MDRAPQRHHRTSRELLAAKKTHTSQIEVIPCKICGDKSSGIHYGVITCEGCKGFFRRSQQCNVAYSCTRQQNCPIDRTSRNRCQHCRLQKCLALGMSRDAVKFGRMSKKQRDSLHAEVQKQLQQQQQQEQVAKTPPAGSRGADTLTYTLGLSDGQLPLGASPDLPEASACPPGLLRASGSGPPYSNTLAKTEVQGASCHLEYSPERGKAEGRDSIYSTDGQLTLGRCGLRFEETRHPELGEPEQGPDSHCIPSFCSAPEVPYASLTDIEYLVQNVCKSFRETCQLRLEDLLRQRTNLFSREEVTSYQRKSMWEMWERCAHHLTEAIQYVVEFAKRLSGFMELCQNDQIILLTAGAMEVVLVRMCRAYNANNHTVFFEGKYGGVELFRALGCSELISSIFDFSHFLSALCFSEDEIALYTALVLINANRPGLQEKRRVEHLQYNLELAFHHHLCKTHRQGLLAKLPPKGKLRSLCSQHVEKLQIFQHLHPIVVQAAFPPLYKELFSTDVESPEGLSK
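Drosophila S2 cells stably expressing Gal4-DBD/mouse RORγ fusion under metallothionein promoter plus UAS-luciferase; compound 1 h, then 700 uM CuSO4 induction for 20 h at ambient temperature; inhibition read as reduced luminescence.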
Gal4-VP16 FLuc = Gal4-VP16 reporter inhibition counter-screen; Drosophila S2 Gal4-VP16 UAS-luciferase, luminescence, 20 h; Potency, µM (series often up to 53.6 µM), without a hit: at the highest dose activity, negative = inhibition, hits mostly inhibitors; 3.5% of 310,000 active; AID 2546;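 further: Gal4-VP16 expression switched on by copper sulfate through the metallothionein promoter; potency means the concentration at half of the fitted maximal effect; on the % scale 0 is the no-effect control and ±100 the full control effect; nearly all actives have a fitted effect of over 50% in size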
The depositor's hits bear a star; i = inactive; ? = inconclusive; · = no result given; ! = repeats disagree; [ ] = remark or other dose. Unless noted, the call rests on the fitted dose curve; in most records, active means well fitted curve in the direction sought with a large enough effect; inconclusive means small, poorly fitted or top-dose-only effect, or another doubt; inactive means no such curve, though single readings can be large; an effect the other way counts as inactive or inconclusive.

SMILES | MCF10A rereplic | SW480 rerep | IL-1B inflam inh | RORg inh | Gal4-VP16 FLuc
O=C(Nc1nccs1)C1CCN(S(=O)(=O)c2ccc(F)cc2)CC1 | 0% | 11% | 12 | 5% | -5%
COc1ccc(-n2c(=O)c(-c3cccs3)nc3cnc(OC)nc32)cc1 | · | · | · | -16% | 2%
CCCOc1ccc(-c2c(=O)n(O)c3ccccc3[n+]2[O-])cc1 | ? | -70%[1.84 µM] | -17 | ? | ?
Cc1ccccc1N=Nc1ccc(O)c2ncccc12 | ? | ? | 2 | 0.63µM* | 0.89µM*
O=C(NC(c1ccccc1)c1ccc2ccccc2n1)C1CCN(CCOc2ccc(Cl)cc2)CC1 (stereo not given) | · | · | -100* | · | ·
C=C1C(=O)C=C2CN(C(=O)c3ccccc3)[C@@](Cc3ccc(F)cc3)(C(=O)OC)[C@@H]12 | 3.7µM* | 1.3µM* | -103* | 3.2µM* | 1.4µM*
COc1ccccc1OCCn1cc(/C=N/NC(N)=S)c2ccccc21 | 13% | -1% | -2 | 0.5µM* | 2µM*
FC(F)(F)c1nc2ccccc2nc1N/N=C\c1ccccc1 | 18% | 1% | 11 | 3.5µM* | 13µM*
COc1ccc(/C=N/Nc2nc3ccccc3s2)cc1O | 15% | -4% | -87* | ? | ?
O=C(Nc1nc2cc3c(cc2s1)OCCO3)c1ccc([N+](=O)[O-])o1 | 5.2µM* | 1.5µM* | -86* | -45% | ?
COc1ccc(Cl)cc1NC(=S)Nc1ccc(Cl)cn1 | -4% | -22% | 25 | 1.3µM* | ?
O=c1[nH]c(CCl)nc2cc(-c3ccc(F)cc3)sc12 | ? | ? | -102* | 13µM* | ?
O=C(Cn1nc(CNc2ccc(Cl)cc2)[n+]2c1CCCCC2)c1ccccc1 | 5% | -1% | -53* | 23% | -2%
Cc1ccc2nc(-c3cccc(Br)c3)cc(C(=O)NC3=NCCS3)c2c1 | 2% | 3% | -14 | 2.5µM* | 4.5µM*
CN(CCc1ccc(Cl)c(Cl)c1)C[C@@H](O)COc1ccc(NS(C)(=O)=O)cc1 | · | · | · | -13% | 2%
O=C(NC1CCCCC1)C1c2ccccc2OCC(=O)N1CC(F)(F)F (stereo not given) | · | · | 34 | · | ·
COc1ccc(C2CC(=O)CCN2S(=O)(=O)c2ccc(C)cc2)cc1 (stereo not given) | 1% | 0% | 13 | · | ·
O=C(OCc1ccccc1)c1cccnc1 | 2% | 7% | · | 1%[10 µM] | 3%
Cc1ccc(F)c(S(=O)(=O)NC(=O)C2(C)CCN2C(=O)Cc2cc(F)ccc2F)c1 (stereo not given) | · | · | 21 | · | ·
Cc1ccc(CN2CCC[C@]3(N[C@H](c4ccc(C)cc4)[C@@H]4C(=O)N(Cc5ccccc5)C(=O)[C@@H]43)C2=O)cc1 | · | · | -2 | · | ·
CC(NC(=O)COC(=O)c1ccc2c(=O)n3c(nc2c1)CCCCC3)c1ccc(F)cc1 (stereo not given) | · | · | -9 | · | ·
CCCCn1c(NCc2ccccn2)nc2ccccc21 | -1% | -2% | -4 | 7.1µM* | 13µM*
CCn1c(SCC(=O)NCc2ccco2)nnc1-c1ccncc1 | · | · | · | 7% | 12%
O=C(COC(=O)c1ccc(S(=O)(=O)N2CCCCC2)cc1)Nc1ccccc1 | 0% | 1% | 15 | · | ·
C[C@H](CO)N1C[C@H](C)[C@@H](CN(C)S(C)(=O)=O)Oc2ccc(NS(=O)(=O)c3cn(C)cn3)cc2C1=O | 8% | -2% | 17 | · | ·
SMILES | MCF10A rereplic | SW480 rerep | IL-1B inflam inh | RORg inh | Gal4-VP16 FLuc
CCOC(=O)C1=CCN(S(=O)(=O)c2ccccc2C)C1c1ccccc1 (stereo not given) | · | · | 16 | · | ·
O=C(/C=C/c1ccc(F)cc1)NC(=S)NNC(=O)[C@H]1C[C@@H]1c1ccccc1 | -8% | 17% | 18 | ? | -8%
O=C1N=C2N(CCN3CCCCC3)c3ccccc3N2/C1=C\c1ccc([N+](=O)[O-])s1 | 18µM* | ? | -19 | · | ·
CC(C)C[C@H]1CNC(=S)N1C[C@H]1CCCN1C[C@H](Cc1ccccc1)N1C[C@H](Cc2ccc(O)cc2)N(CCc2ccccc2)C1=S | · | · | -28 | · | ·
COc1cc(C(=O)O[C@H]2C/C(C)=C/CC/C(C)=C/[C@@H](O)C2C(C)C)ccc1O (stereo not given in full) | · | · | · | 7% | -22%
O=C(Nc1ncccn1)c1cc(-c2cccc(Br)c2)nc2ccccc12 | ? | 3% | ? | 14% | -5%
CC(Oc1ccc(Cl)cc1)C(=O)Nc1ccc(S(=O)(=O)Nc2nccs2)cc1 (stereo not given) | -3% | 5% | -2 | 47% | -6%
CCOC(=O)N1CCN(C(=O)c2cccc(-n3c(=S)[nH]c4cc(Cl)ccc4c3=O)c2)CC1 | -10% | -9% | -1 | 11µM* | -9%
CCC(C)C(N)C(=O)NC(CC(N)=O)C(=O)NC(CC(C)C)C(=O)NC(CCCCN)C(=O)NC(C)C(=O)NC(CC(C)C)C(=O)NC(C)C(=O)NC(C)C(=O)NC(CC(C)C)C(=O)NC(C)C(=O)NC(CCCCN)C(=O)NC(CCCCN)C(=O)NC(C(=O)NC(CC(C)C)C(N)=O)C(C)CC (stereo not given) | · | · | · | ? | 18µM*
Cc1ccc(NC(=O)c2c(C(F)(F)F)nn(C)c2SCc2cccc(C(F)(F)F)c2)cc1C | 13% | 4% | -21 | -37% | ?
CC1=NN(C(N)=S)C(=O)C1N=Nc1ccccc1[N+](=O)[O-] (stereo not given) | · | · | 16 | · | ·
COC(=O)Cn1cc(/C=C(/C#N)C(=O)N2CCOCC2)c2ccccc21 | -2% | -7% | -61* | 0% | -20%
Cc1cc(C)c(OCCCCCn2ccnc2)c(C)c1 | 27% | -2% | 28 | 11µM* | 14µM*
COc1ccc2cc(C#CC3=CC(=O)C[C@H](c4ccc(F)cc4)C3)ccc2c1 | · | · | -76* | · | ·
CC12CCC(=O)C=C1CCC1C2CCC2(C)C(c3csc(N)n3)CCC12 (stereo not given) | 16µM* | ? | -82* | · | ·
Cc1cc(C)cc(N(CCC#N)C(=O)CSC2=Nc3ccccc3C3CC=NN23)c1 (stereo not given) | 26% | -2% | -91* | -2% | 6%
Cc1ccc(C(C)C)c(OCc2nn(CC(=O)c3ccc(Cl)cc3)c3[n+]2CCCCC3)c1 | ? | ? | -107* | ? | ?
N#Cc1ccc(OCC(O)CN2CCN(c3ncc(C(F)(F)F)cc3Cl)CC2)cc1 (stereo not given) | ? | 25% | -65* | -24% | 0%
O=C1NC[C@H](c2ccccc2)N1 | · | · | · | -8% | -3%
CCCCC(=O)Nc1cccc(-c2nc3ncccc3o2)c1 | 13% | -8% | -25 | 33%[10 µM] | 1%
O=C1/C(=C\c2ccccc2)CCC/C1=C/c1ccccc1 | 15µM* | ? | -25 | · | ·
CCCS(=O)(=O)NC(=O)C1(C)CCN(C(=O)c2ccc3ccccc3c2)C1 (stereo not given) | · | · | 19 | · | ·
N#CC(c1ccncc1)(c1ncc(C(F)(F)F)cc1Cl)N1CCOCC1 (stereo not given) | -40% | 4% | -77* | 9% | -9%
